# Compounds with a hit are over-represented: about 4.5% of the library has one in this group of screens.
# Rpn11 inh – Rpn11 (PSMD14) deubiquitinase inhibitors, primary screen, biochemical, fluorescence polarization, uHTS | 360,000 compounds, 0.59% hits | 26S proteasome non-ATPase regulatory subunit 14 (Homo sapiens), O00487 | inhibition, % at 20 µM | human 26S proteasome, Ub4-pepOG fluorescence polarization; 20S core pre-blocked with epoxomicin;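 active means inhibition at 20 µM, scaled to each plate's controls, above about 33%, limit read from the data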
# Target sequence (O00487 whole entry, looked up): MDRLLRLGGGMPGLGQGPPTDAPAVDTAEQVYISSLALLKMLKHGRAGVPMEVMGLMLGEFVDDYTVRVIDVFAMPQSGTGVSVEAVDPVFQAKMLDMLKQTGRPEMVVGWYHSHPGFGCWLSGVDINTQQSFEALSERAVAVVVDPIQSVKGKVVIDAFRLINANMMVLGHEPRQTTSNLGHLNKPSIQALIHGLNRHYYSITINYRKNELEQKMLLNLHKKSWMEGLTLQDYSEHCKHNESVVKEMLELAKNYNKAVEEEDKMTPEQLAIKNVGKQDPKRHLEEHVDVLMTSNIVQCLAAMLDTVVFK
# NR3A LBD binder – binders of NR3A ligand-binding domain, primary screen, biophysical, differential scanning fluorimetry, uHTS. 340,000 compounds, 2.5% hits. Tm shift relative to glycine control, % at 25 µM. Glutamate receptor ionotropic, NMDA 3A (GRIN3A) ligand-binding domain. AID 1259313, 2017. NR3A LBD differential scanning fluorimetry, Tm shift; 0% = protein alone, 100% = glycine-bound protein;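 active means melting temperature shift of at least 10% of the positive control shift, at one fixed dose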
# TPT1 inhibitor – Candida albicans TPT1 enzyme inhibitors, primary screen, biochemical, fluorescence polarization; tRNA 2'-phosphotransferase TPT1 (Candida albicans SC5314); recombinant caTPT1, FP RNA substrate dephosphorylation; inhibition, % at 5 µM; 300,000 compounds, 0.81% hits; AID 1962, 2009;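 active means inhibition above the mean of all tested compounds plus 3 SD, set per screening campaign, cut at about 24% in these data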;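 further: plate controls were DMSO alone for no effect and ferristatin control at 100 nM for full effect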
# dFosB act – activators of delta FosB homodimer, primary screen, biochemical, fluorescence polarization, TAMRA-CDK5 oligo, single point; Protein FosB (Mus musculus), P13346; purified delta FosB; percent of positive-control signal above neutral wells; activation, % at 25 µM; 340,000 compounds, 0.99% hits;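 active means mean activation above about 17%, with every replicate also reaching it, limit read from the data, passing the limit was not always enough; inconclusive means only one of the two conditions met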
# ZTA DNA inh – blocks Epstein-Barr virus ZTA, an EBNA-1 counter-screen | inhibition, % at 11 µM | P03206 | 320,000 compounds, 0.15% hits | ZTA-DNA binding, fluorescence polarization; in the data active means inhibition above about 33%
# Target sequence (P03206 whole entry, looked up): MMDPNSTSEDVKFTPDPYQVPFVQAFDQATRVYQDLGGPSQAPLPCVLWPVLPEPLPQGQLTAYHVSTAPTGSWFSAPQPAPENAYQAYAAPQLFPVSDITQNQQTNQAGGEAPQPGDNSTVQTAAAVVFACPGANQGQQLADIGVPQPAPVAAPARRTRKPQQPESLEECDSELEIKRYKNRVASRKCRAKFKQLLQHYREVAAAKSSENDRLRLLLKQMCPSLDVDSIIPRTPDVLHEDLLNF
# EBNA-1 inhibitor – EBNA-1 DNA-binding inhibitors, primary screen, biochemical, fluorescence polarization | inhibition, % at 14.8 µM | 300,000 compounds, 0.34% hits | AID 1950, 2009; in the data active means inhibition above about 28%
# EBNA-1 confirm – EBNA-1 DNA-binding inhibitors, retest, confirmation, biochemical, fluorescence polarization, triplicate. 830 compounds, 35% hits. Recombinant EBNA-1 DBD, Cy5-DNA fluorescence polarization. inhibition, % at 14.8 µM. AID 2292, 2010. shares compounds with EBNA-1 inhibitor;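 active means mean inhibition across replicates above a set limit taken from the earlier primary screen, cut at about 28% in these data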;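 further: plate controls were EBNA-1 protein with DMSO for no effect and wells lacking EBNA-1 for full effect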
# ZTA DNA inh trip – EBV Zta DNA binding inhibitors, counter-screen for EBNA-1 inhibitor project, biochemical, fluorescence polarization, triplicate | shares compounds with EBNA-1 inhibitor | Zta-ZRE DNA binding, Cy5 fluorescence polarization | inhibition, % at 11.1 µM | 830 tested, under 10 active;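 active means mean inhibition over triplicates above a set limit taken from the primary EBNA-1 screen, cut at about 37% in these data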;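 further: purified full length Zta protein with Cy5 labeled ZRE DNA probe; 0% = Zta with DMSO and 100% = wells lacking Zta protein; inhibitors lower polarization by freeing the labeled DNA probe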
# * marks the source's active call; other numbers are inactive results; ? = inconclusive; / = no result given.
SMILES,Rpn11 inh,NR3A LBD binder,TPT1 inhibitor,dFosB act,ZTA DNA inh,EBNA-1 inhibitor,EBNA-1 confirm,ZTA DNA inh trip
Nc1ccc(S(=O)(=O)NC2(C(F)(F)F)NC(=O)N(c3ccccc3F)C2=O)cc1 (stereo not given),7,-3,0,-5,-14,-5,/,/
COc1cc(/C=N/NC(=O)c2nc3ccccn3c2C)cc(OC)c1O,-7,-2,1,-3,-16,-1,/,/
Cc1cccc(CNc2ncnc3ccc(-c4ccc5c(c4)OCCO5)cc23)c1,-11,-7,/,-5,7,/,/,/
Cc1ccc(S(=O)(=O)NCC2CCC(C(=O)NC3CCCCC3)CC2)cc1 (stereo not given),2,-1,0,-9,1,49*,39*,3
COc1cc(NC(=S)NC(=O)c2cc(C)cc(C)c2)ccc1NC(=O)c1cccs1,6,-3,0,3,9,70*,1,2
COc1cc(CC(=O)Nc2sc3c(c2C(N)=O)CCCC3)cc(OC)c1OC,3,1,-4,6,4,49*,23,17
CCc1ccccc1NC(=S)N=Nc1c(O)n(C)c2ccc(S(=O)(=O)N3CCOCC3)cc12,12,-10,1,1,-3,49*,-6,-1
CC(C)Oc1ccc(S(=O)(=O)N2CCOCC2)cc1NC(=O)C1CCCCC1,2,0,/,-13,-13,/,/,/
CC(Nc1ccnc2cc(Cl)ccc12)c1ccc(S(N)(=O)=O)cc1 (stereo not given),-1,0,-1,-8,-13,-8,/,/
CCOC(=O)c1ccc(-c2csc(NC(=O)CN3CCC(C)CC3)n2)cc1,0,-4,-2,-7,-12,43*,70*,-1
Cc1ccc(N2CC(C(=O)Nc3nnc(SCC(=O)Nc4cc(C)on4)s3)CC2=O)cc1 (stereo not given),1,-6,2,6,11,34*,9,-4
COC(=O)c1ccccc1NC1=C/C(=N\S(=O)(=O)c2ccc(C(=O)O)cc2)c2ccccc2C1=O,-28,-11,-3,-24,3,-10,/,/
COc1cccc(NC(=O)CN2C(=O)CSc3ccc(S(=O)(=O)N4CCCCC4)cc32)c1,-4,-2,1,-11,-11,-3,/,/
CN(C(=O)COC(=O)c1cc2c(s1)CCCCC2)c1ccccc1,-3,2,2,-16,-10,82*,0,9
CNC(=O)c1nc(C)c(C2(C)CC(c3ccccc3)=NO2)s1 (stereo not given),1,-5,1,-9,13,-4,/,/
COc1ccc(S(=O)(=O)Nc2nc3ccccc3nc2Nc2ccc3c(c2)OCO3)cc1,/,/,2,/,11,0,/,/
O=S(=O)(NCCOc1ccccc1)c1ccc2ccccc2c1,-4,3,2,-5,9,31*,14,-2
CCOCCCn1c(SCC(=O)NCc2ccco2)nc2c(sc3ccccc32)c1=O,4,1,0,-1,9,30*,0,2
O=C(NC1CCN(S(=O)(=O)c2cccc(F)c2)CC1)c1cccc(F)c1,6,1,/,3,/,/,/,/
O=C(Nc1ccc2nc(C(F)(F)F)[nH]c2c1)[C@@H]1O[C@H](CO)[C@@H](O)[C@H]1O,1,/,/,/,/,/,/,/
CCOc1ccc(NC(=O)CN(C)C(=O)/C=C/c2ccc(S(=O)(=O)N3CCCCCC3)cc2)cc1OCC,-5,-8,1,-5,-1,33*,14,4
CS(=O)(=O)c1ccc(Cl)c(NC(=O)Cc2c(F)cccc2Cl)c1,4,-1,-4,5,-6,44*,30*,-12
CCN1C(=O)/C(=C2/C=Cc3cc(C)ccc3N2CC)N(C)C1=S,-5,-2,-7,-6,-3,29*,-3,-10
Cc1ccc(S(=O)(=O)N2CCC[C@H]2C(=O)OCC(=O)N2CCc3ccccc32)cc1,4,0,/,-14,/,/,/,/
O=C(Cn1cnc2c(nnn2Cc2ccc(Cl)cc2)c1=O)OCc1ccccc1,5,0,2,5,2,30*,12,7
SMILES,Rpn11 inh,NR3A LBD binder,TPT1 inhibitor,dFosB act,ZTA DNA inh,EBNA-1 inhibitor,EBNA-1 confirm,ZTA DNA inh trip
CCNC(=S)NNC(=O)c1cc(-c2ccc(OC)cc2)nc2ccccc12,3,-12,1,-16,3,-1,/,/
COc1ccc(C(CNC(=O)c2ccc(NS(=O)(=O)c3ccc(F)c(C)c3)cc2)N2CCCC2)cc1 (stereo not given),7,0,/,-15,/,/,/,/
Cn1c(NC(=O)c2cccc(Cn3cc(Cl)cn3)c2)nc2ccccc21,-7,0,-3,12,10,41*,34*,-3
Cc1ccc(S(=O)(=O)N2CCC(C(=O)OCC(=O)N3CCc4ccccc43)CC2)cc1,-2,0,-1,-11,-7,33*,7,2
Cc1ccc(-c2nn3c(-c4ccco4)nnc3c3ccccc23)cc1S(=O)(=O)NCC1CCCO1 (stereo not given),20,-7,1,-25,2,86*,-4,-6
CC(=O)Nc1ccc(NC(=O)CSc2ccc(-c3ccc4c(c3)OCO4)nn2)cc1,5,-16,2,-5,6,49*,24,3
COc1cccc(Nc2nnc(SCn3nnc4ccccc4c3=O)s2)c1,-5,-4,0,0,4,43*,38*,16
CCCn1c(C)cc(/C=C(\C#N)C(=O)OCC(=O)Nc2cccc(OC)c2)c1C,11,-9,4,5,3,67*,0,2
O=C1CCC(C(=O)N2CCC(CO)(Cc3ccc(Cl)cc3)CC2)=NN1,0,0,-4,-5,-9,-4,/,/

# Compound activity: PubChem, several laboratories
